Measurements published in PubChem BioAssay (NCI).
Compounds without any hit were thinned out: in the full panel of roughly 83,000, 20% have a hit.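 Treatment: one concentration, 48 hours, 96-well format. Scoring: percent growth, with anything below 10 considered active.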 Active and inactive are the calls of the source.

Legend:
Assay in all cases: NCI-60 one-dose screen, 48 h (100 = growth as untreated, 0 = no growth, -100 = all killed)
Conditions in all cases: 10 µM unless noted
[1] = tested on: T-47D breast
[2] = tested on: BT-549 breast
[3] = tested on: MDA-MB-435 melanoma
[4] = tested on: SW-620 colon
[5] = tested on: MCF7 breast
[6] = tested on: HCT-116 colon
[7] = tested on: HCC-2998 colon
[8] = tested on: KM12 colon

Measured: growth

CCN(CC)CCCC(C)NCc1ccccc1 (centres undefined)
inactive: [1] 105% | [2] 85.2% | [3] 100% | [4] 105% | [5] 93.8% | [6] 90.8% | [7] 99.5% | [8] 96.9%

COc1ccc(-c2nnc(SCC(=O)NC3=NN=C(c4ccccc4)CS3)o2)cc1
inactive: [1] 78.4% | [2] 104% | [3] 97.1% | [4] 98.3% | [5] 102% | [6] 94.2% | [7] 105% | [8] 102%

O=C1c2ccccc2C(=O)c2cc(Cn3cc[n+](Cc4ccc5ccccc5c4)c3)ccc21
inactive: [1] 70.1% | [2] 60.1% | [3] 84.8% | [4] 84.2% | [5] 59.2% | [6] 84.3% | [7] 79.1% | [8] 77.8%

COc1cc2c(=O)n(CCCn3ccnc3)c3c4cc5c(cc4ccc3c2cc1OC)OCO5
active: [1] -10.9% | [3] -25.3% | [5] 4.23% | [6] -62.1% | [8] 8.03%
inactive: [2] 28.4% | [4] 11% | [7] 33.3%

CN(C)S(=O)(=O)n1cnc([C@@H]2[C@@H]3C(=O)OC[C@@H]3C[C@]23N=CN(Cc2ccccc2)C3=O)c1
inactive: [1] 102% | [2] 116% | [3] 108% | [4] 97.3% | [5] 100% | [6] 100% | [7] 98.6% | [8] 104%

CCn1c(Sc2nnc(NC(=O)CCN3CCCC3)s2)nc2c1c(=O)n(C)c(=O)n2C
inactive: [1] 102% | [2] 110% | [3] 107% | [4] 105% | [5] 105% | [6] 105% | [7] 114% | [8] 109%

CN(C)c1ccc(/C=N/NC(=O)COc2cc(=O)n(C)c3ccccc23)cc1
inactive: [1] 97.6% | [2] 108% | [3] 101% | [4] 104% | [5] 89.4% | [6] 101% | [7] 116% | [8] 109%

O=C1Nc2ccc(Cl)cc2/C1=N/N=C/c1c[nH]c2ccccc12
inactive: [1] 73.4% | [2] 93.5% | [3] 87% | [4] 79.2% | [5] 71.1% | [6] 75.6% | [7] 101% | [8] 68.1%

O=C1CSC(c2ccccc2O)N1c1nnc(Cn2cnnc2)o1 (centres undefined)
inactive: [1] 71.2% | [2] 87.7% | [3] 97.8% | [4] 105% | [5] 54.6% | [6] 88.6% | [7] 77.5% | [8] 84.3%

COc1ccc(-n2sc(=O)n(Cc3ccc(COC(=O)C(C)c4ccc(CC(C)C)cc4)cc3)c2=O)cc1 (centres undefined)
active: [4] -12.5% | [6] -31.9%
inactive: [1] 10.6% | [2] 52.8% | [3] 22% | [5] 17.8% | [7] 83.9% | [8] 85.8%

Cl.Fc1c[c-]c(-c2ccccn2)c(F)c1.[Pt].c1ccc(P(c2ccccc2)C([PH+](c2ccccc2)c2ccccc2)[PH+](c2ccccc2)c2ccccc2)cc1
active: [5] 4.74% | [6] 8.7%
inactive: [1] 27.7% | [2] 26.6% | [3] 12.9% | [4] 14.7% | [7] 24.6% | [8] 11.4%

NC(N)=N/N=C/CO
inactive: [1] 108% | [2] 96.7% | [3] 106% | [4] 106% | [5] 98.3% | [6] 94.1% | [7] 119% | [8] 102%

CCCCS(=O)(=O)Oc1ccc(-c2nc(C)c(C(=O)OCC)s2)cc1C=O
active: [6] 8.67%
inactive: [1] 80.6% | [2] 72.2% | [3] 37.1% | [4] 30.2% | [5] 35.6% | [7] 94.4% | [8] 57%

COc1ccc(C2CC(c3ccccc3)=NN2c2nc(C)c(C(C)=O)s2)cc1 (centres undefined)
inactive: [1] 99.7% | [2] 110% | [3] 103% | [4] 96.1% | [5] 94.7% | [6] 97.3% | [7] 107% | [8] 102%

N=C(N)c1ccc(-c2ccc(-c3ccc(Cl)c(Cl)c3)o2)cc1
inactive: [1] 64.3% | [2] 90%
active: [3] -42.1% | [4] -73.6% | [5] -68.9% | [6] -83% | [7] -75.7% | [8] -84.2%

Cc1ccc(S(=O)(=O)N(CC[C@@H]2C[C@H]2c2cc3ccccc3o2)C(=O)NC2CCCCC2)cc1
inactive: [1] 70.9% | [2] 112% | [3] 101% | [4] 92.1% | [5] 93.4% | [6] 85% | [7] 101% | [8] 105%

O=C1c2ccccc2C2(c3ccc(O)cc3)c3ccccc3Oc3cccc1c32 (centres undefined)
active: [3] -3.86%
inactive: [1] 21.8% | [2] 55.1% | [4] 22.7% | [5] 23.1% | [6] 14.1% | [7] 34.6% | [8] 15%

CCc1cc(Cc2cc(CC)cc(C(C)(C)C)c2O)c(O)c(C(C)(C)C)c1
inactive: [2] 40.5% | [3] 18.4% | [4] 23.3% | [5] 11.2% | [8] 19.4%
active: [1] -0.979% | [6] 6.96% | [7] 4.71%

CCN(CC)c1ccc(Nc2ccc(CC(=O)c3ccccc3)cc2)cc1
inactive: [1] 74.3% | [2] 82.4% | [3] 80.2% | [4] 89.9% | [5] 83.6% | [6] 82.4% | [7] 94.9% | [8] 74.9%

O=C(c1ccccc1)c1ccc(N2C(=O)C3C4c5ccccc5C(/C=C/C(=O)c5ccccn5)(c5ccccc54)C3C2=O)cc1 (centres undefined)
inactive: [1] 27% | [2] 22.2% | [5] 19% | [7] 25.3%
active: [3] 4.74% | [4] 3.76% | [6] -27.4% | [8] 9.88%

CCN(CC)S(=O)(=O)c1ccc(O)c(NC(=O)c2[nH]c(C)c(C(C)=O)c2CCc2ccc(Cl)cc2)c1
inactive: [1] 13% | [2] 40.5% | [3] 43.4% | [4] 61.5% | [5] 43.8% | [6] 28.1% | [7] 76.3% | [8] 29.8%

N#C/C(=C\c1ccc(Br)cc1)n1nnc2cc(Cl)c(Cl)cc21
inactive: [1] 18% | [2] 22.5% | [4] 19.2% | [6] 22.2% | [7] 35.3% | [8] 29.7%
active: [3] -18.2% | [5] 6.51%

COc1cc2ccccc2cc1C(=O)NC(=S)Nc1ccc(-c2nc3ccccc3[nH]2)cc1
inactive: [1] 76.9% | [2] 45.6% | [3] 80.2% | [4] 80.5% | [5] 59% | [6] 82% | [7] 96.3% | [8] 68.2%

CN(C)c1ccc2cc(-c3ccccc3F)c(N)nc2c1
inactive: [1] 27.1% | [2] 25.5% | [4] 30% | [5] 27% | [6] 22.4% | [7] 54.3% | [8] 26%
active: [3] -9.25%

NC(N)=N/N=C(/c1ccccc1)c1ccc(N)cc1
inactive: [1] 107% | [2] 72.7% | [3] 91.2% | [4] 111% | [5] 97% | [6] 115% | [7] 103% | [8] 112%

Cc1nn(-c2ccccc2)c2c1C(c1ccc([N+](=O)[O-])cc1)C(C#N)=C(N)O2 (centres undefined)
inactive: [1] 98.4% | [2] 123% | [3] 121% | [4] 119% | [5] 96.7% | [6] 95.8% | [7] 105% | [8] 109%

Cc1ccc(-n2nnc(C3=NCCc4c3[nH]c3ccc(Cl)cc43)c2C)cc1
inactive: [1] 35.7% | [2] 85.3% | [3] 78% | [4] 64.8% | [5] 77.8% | [6] 71.6% | [7] 75.5% | [8] 57.3%

OC(CBr)c1ccnc2ccccc12 (centres undefined)
inactive: [1] 89.1% | [2] 92% | [3] 100% | [4] 104% | [5] 96.3% | [6] 90.7% | [7] 103% | [8] 99.3%
